Bioassay records deposited in PubChem by several laboratories.
NadD inh: blocks S. aureus nicotinate mononucleotide adenylyltransferase; purified NadD enzyme, colorimetric absorbance read-out; inhibition, % at 20 µM; 0.78% of 360,000 active; AID 602399; in the data active = inhibition above about 26%
CRFR2-BP antag: antagonists of CRF-binding protein/CRF-R2 receptor complex; HEK293 CRF-R2/CRF-BP, CRF-induced calcium fluorescence; inhibition, % at 11.8 µM; 0.59% of 350,000 active; AID 588475;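 active = inhibition of the ligand-induced calcium signal above about 50% at the single tested concentration, limit read from the data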
CendR NRP1 mod: alters CendR peptide binding to human NRP-1; FAM-RPARPAR peptide binding to NRP-1, fluorescence polarization; inhibition, % at 25 µM; 0.85% of 360,000 active; AID 602438;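 active = inhibition or corrected inhibition above about 18%, plus a signal ratio from 0.5 to 1.5, limit read from the data, passing the limit was not always enough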
Target sequence (O14786 whole entry, looked up): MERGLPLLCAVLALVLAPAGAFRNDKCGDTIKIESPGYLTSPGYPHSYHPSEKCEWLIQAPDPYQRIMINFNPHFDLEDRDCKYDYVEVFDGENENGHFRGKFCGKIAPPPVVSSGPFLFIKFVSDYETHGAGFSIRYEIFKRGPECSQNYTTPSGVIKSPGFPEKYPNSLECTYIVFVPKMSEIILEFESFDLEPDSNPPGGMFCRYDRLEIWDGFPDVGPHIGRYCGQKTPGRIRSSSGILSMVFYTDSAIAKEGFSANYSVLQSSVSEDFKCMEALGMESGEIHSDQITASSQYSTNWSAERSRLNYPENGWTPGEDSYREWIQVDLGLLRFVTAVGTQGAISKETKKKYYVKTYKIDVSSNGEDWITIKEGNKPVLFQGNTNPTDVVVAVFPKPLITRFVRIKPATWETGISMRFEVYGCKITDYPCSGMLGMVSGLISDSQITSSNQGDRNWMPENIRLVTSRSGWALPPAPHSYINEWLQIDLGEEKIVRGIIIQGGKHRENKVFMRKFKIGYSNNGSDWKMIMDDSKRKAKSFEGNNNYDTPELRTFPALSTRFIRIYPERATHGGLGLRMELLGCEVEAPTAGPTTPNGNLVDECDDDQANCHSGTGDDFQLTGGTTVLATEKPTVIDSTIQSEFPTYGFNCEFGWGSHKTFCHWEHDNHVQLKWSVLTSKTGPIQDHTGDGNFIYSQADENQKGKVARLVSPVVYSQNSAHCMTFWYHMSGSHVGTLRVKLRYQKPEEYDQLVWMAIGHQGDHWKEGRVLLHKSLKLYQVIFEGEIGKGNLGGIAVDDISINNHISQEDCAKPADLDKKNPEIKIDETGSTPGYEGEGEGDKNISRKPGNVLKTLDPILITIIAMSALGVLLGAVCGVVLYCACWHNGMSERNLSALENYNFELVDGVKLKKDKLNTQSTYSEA
Myeloid diff 2: promotes myeloid progenitor differentiation; 1% of 360,000 active; AID 624256; calls only at 10 µM; ER-HoxA9 myeloid progenitors, lysozyme-GFP differentiation, flow cytometry;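 active = normalized GFP-positive differentiation at or above the plate's own cutoff, the solvent-only control mean plus 3 SD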;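 also: cells exposed to compound for four days before flow analysis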
FAS-TE inh: blocks the thioesterase domain of human fatty acid synthase; P49327; recombinant FAS-TE, OMFH fluorogenic substrate, fluorescence endpoint; inhibition, % at 15 µM; 0.67% of 360,000 active; AID 602261;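 active = compounds whose normalised, plate-corrected inhibition of enzyme fluorescence in the single-dose primary screen is 50% or more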;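 also: 0% = DMSO with enzyme and 100% = substrate without enzyme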
Active calls of the source: *; i = inactive; ? = inconclusive; . = no result given; + = active, no number. An excerpt weighted towards active compounds, which were near 3.6% of everything screened.

SMILES	NadD inh	CRFR2-BP antag	CendR NRP1 mod	Myeloid diff 2	FAS-TE inh
O=C1C=CC(=O)N1c1ccc2c(c1)C(NC(=O)C(F)(F)F)c1ccccc1-2 (stereo not drawn)	2.5	29.2	-4.0	i	17.3
COC(=O)Nc1sc(C(=O)N(C)C)c(C)c1C(=O)OC	-0.6	7.4	24.0*	i	3.2
Cc1cc(C)c2c(n1)sc1c(O)cc(=O)[nH]c12	0.2	23.4	-14.3	i	-6.4
Cc1cc(C)cc(C(O)c2ncc(-c3ccc(C(F)(F)F)cc3)[nH]2)c1 (stereo not drawn)	0.3	.	-8.0	i	11.0
CC(C)(C)c1ccc(C(=O)N2CCC2(C)C(=O)NCCC#N)cc1 (stereo not drawn)	-1.4	.	-7.9	i	-7.2
CCc1nc(OCC(=O)c2ccccc2)c(C#N)c2c1COC(C)(C)C2	-10.5	2.2	19.1*	i	3.8
COC(=O)C[C@H]1CC[C@@H](NC(=O)C2CC2)[C@@H](CO)O1	.	.	1.4	i	.
Cc1c(Br)cc(-c2nnco2)cc1Br	-4.0	-13.6	20.8*	i	7.0
CCN1C[C@@H]2[C@@H]3C(=O)N(Cc4ccccc4)C(=O)[C@@H]3[C@](Cc3ccccc3)(C1=O)N2C(=O)c1ccc(C(F)(F)F)cc1	14.4	-12.8	0.7	+	-6.7
COC(=O)C[C@@H]1CC[C@H](NC(=O)c2ccc3c(c2)OCO3)[C@@H](CO)O1	.	.	11.9	i	.
Nc1nc(NCCc2ccccc2)nc(NCc2ccccc2)c1[N+](=O)[O-]	-3.2	-67.5	-2.4	i	31.4
COC(=O)c1ccc(N2CCN(C)CC2)c(NC(=O)c2cccnc2)c1	-0.9	-10.5	-6.4	i	-3.6
CCCNC(=O)[C@H]1N2C(=O)c3c(ccc(OC)c3OC)C2SC1(C)C (stereo partly drawn)	-5.4	9.3	28.3*	i	-0.1
COc1ccc(C(=O)Nn2c(SCC(=O)NC3CCCCC3)nc3ccccc3c2=O)cc1	10.0	75.5*	-3.6	i	0.8
Cc1ccc(C(=O)NNC(=O)CCC(=O)NCc2ccccc2)cc1Br	-3.6	3.6	-3.8	+	-4.4
Cc1cc(=O)oc2cc(OCC(=O)NCCc3ccccc3)ccc12	-9.7	11.9	0.0	+	19.5
O=S(=O)(C(=CNc1ccccc1)S(=O)(=O)c1ccccc1)c1ccccc1	-10.2	-1.4	2.3	i	19.6
Cc1ccc(S(=O)(=O)N(Cc2ccccc2)c2ccccc2C(=O)NCc2ccco2)cc1	-1.0	70.9*	3.8	i	24.8
Cc1nnc(SCC(=O)Nc2cc(S(C)(=O)=O)ccc2Cl)n1Cc1ccccc1	-2.1	6.2	11.9	i	-5.2
Cc1ccc(OCC(=O)N/N=C\c2ccc(C)o2)c([N+](=O)[O-])c1	-2.8	-8.1	-79.5	+	-10.9
Cc1nnsc1NC(=O)OCc1ccc(Cl)cc1Cl	0.4	12.5	8.9	i	4.9
Cc1ccc(S(=O)(=O)N2CCOCC2)cc1NCC(=O)Nc1ccc(OC(F)(F)F)cc1	-7.1	-9.9	19.8*	i	-13.5
CCCC(=O)Nc1c(-c2cccc(C)c2)c(=O)c2ccccc2n1C	-3.0	2.2	-12.9	.	-5.7
O=C(C1=C[C@H](c2ccc(C(F)(F)F)cc2)C[C@H](OCCCCO)O1)N1CCN(Cc2ccc3c(c2)OCO3)CC1	-7.4	19.5	28.8*	i	9.9
COC(=O)[C@@]1(Cc2ccc(OC)cc2)[C@@H]2C(=CC(=O)[C@H]2CC(=O)C(=O)N2CCCC2)CN1C(=O)c1ccccc1	3.8	6.4	-8.6	+	-3.2
SMILES	NadD inh	CRFR2-BP antag	CendR NRP1 mod	Myeloid diff 2	FAS-TE inh
CCOc1ccccc1NS(=O)(=O)c1ccc2c(c1)N(C)CCO2	0.8	-28.3	-0.3	i	3.8
COc1cc2c(cc1NC(=O)CN1C(=O)NC3(CCc4ccccc43)C1=O)oc1ccccc12 (stereo not drawn)	35.5*	-5.9	0.1	?	54.6*
Cc1ccccc1-c1cc2nc(NCCc3ccncc3)n(C)c(=O)c2s1	2.9	.	4.3	i	8.3
N=C1/C(=C\c2ccc(-c3cc(Cl)cc(Cl)c3)o2)C(=O)N=C2SC=C(c3ccccc3)N12	5.3	9.2	-29.1	i	17.0
O=C(C1CCN(S(=O)(=O)c2ccc(Br)s2)CC1)N1CCc2ccccc21	1.0	-23.5	43.3*	i	24.5
Cc1cccc2sc(NNC(=O)c3ccc(S(=O)(=O)N4CCCC(C)C4)cc3)nc12 (stereo not drawn)	23.4	-19.6	3.4	i	11.6
O=C(Nc1ccc(C(=O)N2CCCC2)cc1)c1ccccc1F	-3.8	65.7*	0.4	i	-5.6
COc1cccc(OCC(O)CN2CCc3ccccc3C2)c1 (stereo not drawn)	-11.6	-9.6	7.4	i	-4.2
Cc1nn(C)c(C)c1N1C(=O)c2cccc3c(Br)ccc(c23)C1=O	-0.1	21.5	-5.2	+	-8.6
CCCCN1C(=O)Cc2c1nc(N)c1c(N)nc(N(CCC)CCC)c(C#N)c21	14.2	-0.8	-10.7	+	-7.9
COc1cccc(CN(C)C[C@@H]2OCc3ccccc3-c3c(n(C)c4ccccc34)C(=O)N([C@@H](C)CO)C[C@H]2C)c1	-4.1	5.1	-6.3	+	12.5
CC1(C)N=C(N)N=C(N)N1c1ccc(OCC(=O)N2CCOCC2)c(Cl)c1	-6.1	6.6	6.3	+	-10.9
C[C@H](NC(=O)CCC1CCC(=O)N1)c1ccccc1 (stereo partly drawn)	-5.4	-3.2	19.1*	i	-7.6
CCC(CO)[n+]1c(C)cc(/C=C2\Sc3ccccc3N2Cc2ccccc2)cc1C (stereo not drawn)	-2.1	-102.6	-92.8	+	-22.8
O=C(Nc1ccc(F)cc1)C(c1cccc(F)c1)N1CCN(Cc2c(F)cccc2Cl)CC1 (stereo not drawn)	.	.	-4.8	i	.
COc1ccc(C(=O)Nn2c(SCC(=O)N3CCC(C)CC3)nc3ccccc3c2=O)cc1	8.8	-9.9	-7.3	i	-0.5
CN(C)C(=O)c1cccc(-c2cnc3c(NC=O)cc(-c4ccccc4N(C)C)cn23)c1	0.1	.	127.7	+	-133.1
CN(C)c1ccc(-c2ccnc3c2CC(C)(C(=O)NCc2ccccc2)O3)cc1 (stereo not drawn)	1.4	.	16.3	+	18.7
O=c1[nH]c(Nc2ccccn2)cc2ccccc12	-2.7	-0.7	44.9*	i	18.4
